According to PubChem BioAssay AID1159580 (chemical genetic matrix, 2015):
Among all 5,500 compounds or so, about 2,000 (36%) were called active. Another 18% or so got no clear call; they are omitted. Cut-off read from the data, not from the text of the source: active = normalized growth mostly below about 0.91 (no sharp cut-off); inconclusive = no clear call, values can overlap the other calls; inactive = mostly above about 0.92. Some of the results follow.

Assay: chemical genetic growth profiling, strain panel (AID 1159580);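 note: tested at 20 µM; growth read once vehicle control cultures reached saturation at 30 °C; 1 = growth at the plate median or of vehicle wells; lower values mean less growth of the strain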
Details: S. cerevisiae deletion strains, growth OD

Measured: normalized growth

COc1ccc(-c2cc(=O)c3c(O)c(OC)c(OC)c(OC)c3o2)cc1
inactive: locus YAL021C, strain ccr4, hits give low values 0.987 | locus YAL026C, strain drs2, hits give low values 0.988 | locus YAL030W, strain snc1, hits give low values 1 | locus YBL061C, strain skt5, hits give low values 0.99 | locus YBR009C, strain hhf1, hits give low values 0.995 | locus YBR023C, strain chs3, hits give low values 0.993 | locus YBR171W, strain sec66, hits give low values 0.999 | locus YBR231C, strain swc5, hits give low values 0.986 | locus YBR279W, strain paf1, hits give low values 0.999 | locus YCL011C, strain gbp2, hits give low values 0.987 | locus YCL016C, strain dcc1, hits give low values 0.968 | locus YCL069W, strain vba3, hits give low values 0.983 | locus YCR088W, strain abp1, hits give low values 0.996 | locus YDL005C, strain med2, hits give low values 0.986 | locus YDL040C, strain nat1, hits give low values 0.993 | locus YDR001C, strain nth1, hits give low values 0.992 | locus YDR069C, strain doa4, hits give low values 0.976 | locus YDR137W, strain rgp1, hits give low values 1 | locus YDR159W, strain sac3, hits give low values 1 | locus YDR195W, strain ref2 0.953 | locus YDR297W, strain sur2, hits give low values 0.987 | locus YDR334W, strain swr1, hits give low values 0.977 | locus YDR335W, strain msn5, hits give low values 0.995 | locus YDR392W, strain spt3, hits give low values 0.991 | locus YEL003W, strain gim4, hits give low values 0.984 | locus YEL037C, strain rad23, hits give low values 0.992 | locus YEL061C, strain CIN8 (second series), hits give low values 0.998 | locus YER015W, strain faa2, hits give low values 0.989 | locus YER016W, strain bim1, hits give low values 0.998 | locus YER111C, strain swi4, hits give low values 0.997 | locus YER155C, strain BEM2 (second series), hits give low values 0.978 | locus YFR010W, strain ubp6, hits give low values 1 | locus YGL167C, strain pmr1, hits give low values 0.995 | locus YGL173C, strain kem1, hits give low values 1.02 | locus YGL227W, strain vid30, hits give low values 1 | locus YGL240W, strain doc1, hits give low values 1 | locus YGL253W, strain hxk2, hits give low values 1 | locus YHR013C, strain ard1, hits give low values 0.971 | locus YHR027C, strain rpn1, hits give low values 0.964 | locus YHR142W, strain chs7, hits give low values 0.986 | locus YJL092W, strain hpr5, hits give low values 0.99 | locus YJL095W, strain BCK1 (second series), hits give low values 1 | locus YJL115W, strain asf1, hits give low values 0.979 | locus YJL129C, strain trk1, hits give low values 0.979 | locus YJL154C, strain vps35, hits give low values 0.988 | locus YJL164C, strain tpk1, hits give low values 1.01 | locus YJL166W, strain qcr8, hits give low values 0.998 | locus YJL187C, strain SWE1, hits give low values 0.995 | locus YKL160W, strain elf1, hits give low values 0.972 | locus YKR026C, strain gcn3, hits give low values 1.01 | locus YKR091W, strain srl3, hits give low values 0.994 | locus YLL001W, strain dnm1, hits give low values 0.999 | locus YLL026W, hits give low values 0.983 | locus YLL041C, strain sdh2, hits give low values 0.982 | locus YLR027C, strain aat2, hits give low values 0.991 | locus YLR221C, strain rsa3, hits give low values 0.992 | locus YLR258W, strain gsy2, hits give low values 0.982 | locus YLR262C, strain YPT6 (second series), hits give low values 1 | locus YLR320W, strain mms22, hits give low values 1 | locus YLR342W, strain FKS1, hits give low values 0.99 | locus YLR357W, strain rsc2, hits give low values 0.97 | locus YLR370C, strain arc18, hits give low values 0.983 | locus YLR384C, strain iki3, hits give low values 0.99 | locus YML120C, strain ndi1, hits give low values 0.992 | locus YMR058W, strain fet3, hits give low values 0.976 | locus YMR125W, strain sto1, hits give low values 0.974 | locus YMR129W, hits give low values 0.989 | locus YMR205C, strain PFK2, hits give low values 0.997 | locus YMR231W, strain pep5, hits give low values 1.01 | locus YNL071W, strain lat1, hits give low values 1 | locus YNL209W, strain ssb2, hits give low values 0.984 | locus YNL248C, strain rpa49, hits give low values 0.969 | locus YNL322C, strain KRE1 (second series), hits give low values 1.01 | locus YNR049C, strain mso1, hits give low values 0.984 | locus YOR001W, strain rrp6, hits give low values 0.998 | locus YOR070C, strain gyp1, hits give low values 0.99 | locus YOR080W, strain dia2, hits give low values 0.984 | locus YOR083W, strain WHI5, hits give low values 0.993 | locus YOR106W, strain vam3, hits give low values 0.955 | locus YOR265W, strain rbl2, hits give low values 0.983 | locus YOR270C, strain vph1, hits give low values 1.01 | locus YOR290C, strain snf2, hits give low values 0.955 | locus YPL051W, strain arl3, hits give low values 0.981 | locus YPL078C, strain atp4, hits give low values 0.991 | locus YPL106C, strain sse1, hits give low values 0.981 | locus YPL240C, strain hsp82, hits give low values 0.99
